Results: PubChem BioAssay AID624330 (Southern Research Specialized Biocontainment Screening …, 2012)
Among all 340,000 compounds or so, about 2,100 (0.62%) were called active.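 Rule for the calls: active = first-screen hits whose inhibition reached a set limit at any dose in the follow-up dose series; inconclusive = inhibition above the set first-screen limit but never retested; inactive = the rest.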 These entries were drawn from the full list. Measured potencies and affinities stand elsewhere.

Target: Rac GTPase-activating protein 1 (Homo sapiens) (UniProt Q9H0H5)
Assay: blockers of MgcRacGAP-driven Rac1 GTP hydrolysis – biochemical, ADP Hunter fluorescence, primary and confirmatory, confirmation (AID 624330);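 note: fluorescence reports GDP produced by GAP-driven GTP hydrolysis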
Conditions: MgcRacGAP-stimulated Rac1 GTP hydrolysis, at 30 µM, stronger effect = higher value, GST-tagged Rac1 F28L mutant substrate

Rac GTPase-activating protein 1 (Homo sapiens), sequence (Q9H0H5 whole entry, looked up): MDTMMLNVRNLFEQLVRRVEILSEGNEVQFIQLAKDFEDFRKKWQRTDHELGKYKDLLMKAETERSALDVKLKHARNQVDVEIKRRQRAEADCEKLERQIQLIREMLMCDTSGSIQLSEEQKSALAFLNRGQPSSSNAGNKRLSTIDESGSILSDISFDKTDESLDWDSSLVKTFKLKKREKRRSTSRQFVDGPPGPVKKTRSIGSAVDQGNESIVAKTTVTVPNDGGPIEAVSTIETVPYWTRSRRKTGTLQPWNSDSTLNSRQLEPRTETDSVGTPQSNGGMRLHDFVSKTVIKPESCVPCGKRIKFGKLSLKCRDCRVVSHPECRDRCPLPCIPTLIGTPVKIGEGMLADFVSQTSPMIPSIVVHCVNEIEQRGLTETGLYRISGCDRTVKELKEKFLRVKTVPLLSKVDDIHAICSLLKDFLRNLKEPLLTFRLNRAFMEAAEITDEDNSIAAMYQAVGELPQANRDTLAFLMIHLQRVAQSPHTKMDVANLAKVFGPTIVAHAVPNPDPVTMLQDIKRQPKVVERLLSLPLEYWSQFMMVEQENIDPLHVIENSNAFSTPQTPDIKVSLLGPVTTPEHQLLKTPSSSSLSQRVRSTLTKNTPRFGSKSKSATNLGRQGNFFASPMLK

inhibition, inactive:
CCOC(=O)CN1C(=O)S/C(=C/c2ccc(C)o2)C1=O 13.6%
O=C(CN(CC1CCCO1)C(=O)CCC(=O)Nc1nccs1)NCC1CCCO1 (stereo unspecified) -9.34%
O=C1CCc2cc(S(=O)(=O)Nc3cccc(F)c3)cc3c2N1CC3 4.84%
O=C(NCC(c1cccs1)N1CCOCC1)c1cc(S(=O)(=O)N2CCOCC2)c(Cl)cc1Cl (stereo unspecified) 2.31%
Cc1occc1-c1nnc(SCCCC(=O)c2ccc(F)cc2)n1C 14.1%
NNC(=S)NCCc1ccccc1 6.19%
CC(C(=O)Nc1ccccc1)N1CCN(c2ccccn2)CC1 (stereo unspecified) 7.75%
CC(C(=O)N1CCc2ccccc21)N1CCN(c2ccccn2)CC1 (stereo unspecified) 6.14%
O=C(CNC(=O)Cc1ccccc1)NCc1cccc(C(F)(F)F)c1 1.1%
CCN(Cc1ccncc1)C(=O)c1cccs1 -1.7%
O=C(CC1CCCC1)N1CCCC(Nc2cccc(F)c2)C1 (stereo unspecified) 7.36%
CC1CC(C)CN(C(=O)Cn2c(=O)n(CCCC(=O)NCc3ccco3)c(=O)c3sccc32)C1 (stereo unspecified) 9.26%
CCOc1cc2c(cc1OCC)C(c1ccccc1)N(c1ccccc1)C(=O)C2 (stereo unspecified) 1.91%
CCN(CC)C(=O)CSc1nc2ccccc2c(=O)n1-c1ccccc1OC -9.96%
CCn1c(/C=C/c2ccc(F)cc2)nc2ccccc2c1=O 8.84%
Cn1c(/C=C/c2ccccc2)nc2ccccc2c1=O 5.36%
C=CCn1c(C)nc2ccccc2c1=O 2.89%
CCn1c(/C=C/c2ccccc2)nc2ccccc2c1=O 10.4%
COc1ccccc1-n1c(SCC(=O)N2CCOCC2)nc2ccccc2c1=O -0.91%
O=c1c2ccccc2nc(N/N=C/c2ccc(O)cc2)n1O 18.1%
O=c1c2ccccc2nc(/C=C/c2ccc(O)cc2)n1CCc1ccccc1 4.64%
O=C(CSc1nncn1-c1ccccc1)Nc1ccccc1F 3.06%
COc1ccccc1/C=C/C(=O)OCC(=O)N1CCN(S(=O)(=O)c2ccc(C)cc2C)CC1 6.05%
CC(OC(=O)c1ccc(Cl)nc1)C(=O)Nc1ccc(S(=O)(=O)N2CCCC2)cc1 (stereo unspecified) 4.67%
C[C@@]12C(=O)N(CC3CC3)CC(=O)N1[C@H](C1CC1)[C@@H]1C(=O)N(c3ccccc3)C(=O)[C@@H]12 7.67%
Cc1cc(C)n2c(SCC(=O)NCc3ccc4c(c3)OCO4)nnc2n1 11.5%
CSCCC(NC(=O)c1ccccc1Br)C(=O)N1CCN(C/C=C/c2ccccc2)CC1 (stereo unspecified) 9.7%
COc1ccc(Cl)cc1NS(=O)(=O)N1CCOCC1 6.51%
COc1ccc(OC)c(/C=N/NC(=O)CC2C(=O)NN=C2C)c1 (stereo unspecified) 3.85%
CC1C(=O)NN=C1C(=O)N/N=C/c1ccco1 (stereo unspecified) 14.2%
CC1C(=O)NN=C1C(=O)N/N=C\C(Br)=C\c1ccccc1 (stereo unspecified) 20.2%
COc1ccc(/C=N\NC(=O)C2=NNC(=O)C2C)cc1 (stereo unspecified) 13.9%
COc1cc(OC)c(OC)cc1/C=N/NC(=O)CC1C(=O)NN=C1C (stereo unspecified) 4.43%
CC1C(=O)NN=C1C(=O)N/N=C/c1cccs1 (stereo unspecified) 17.2%
CCOC(=O)C1C(=O)NC(C(=O)OCC)(C(=O)OCC)C1C(C)CC (stereo unspecified) 6.57%
CC1CCCC(NC(=O)COC(=O)/C=C/c2ccco2)C1C (stereo unspecified) 2.8%
CNCCCOc1cccc(OC(C)C)c1 16.9%
CCc1ccccc1N(C(=O)c1ccco1)C(C(=O)NC1CCCC1)c1cccnc1 (stereo unspecified) 4.45%
CN(CC(=O)NCC1CCCO1)S(=O)(=O)c1ccc(Br)cc1 (stereo unspecified) 7.12%
C/C(N)=C(/C#N)C(=O)COC(=O)C1CCN(S(=O)(=O)c2cccs2)CC1 -1.72%
CC(=O)Nc1ccc(C(=O)N2CCc3cc4c(cc3C2C)OCCCO4)cc1 (stereo unspecified) 1.24%
COC(=O)C[C@H]1C[C@@H]2c3cc(NC(=O)Nc4ccc(F)cc4)ccc3O[C@@H]2[C@@H](CO)O1 7.07%
O=c1[nH]n(-c2ccccc2)c(=O)c2ccccc12 -1.66%
O=c1ccc(=O)n(-c2ccccc2)[nH]1 2.41%
O=C(O)CSCC(=O)Nc1ccc(C(=O)O)cc1 7.72%
COc1cc(CNCCO)ccc1OCCc1ccccc1 5.16%
O=C(O)c1ccccc1Nc1ccccc1C(=O)O 2%
COc1cccc(Nc2ccccc2C(=O)O)c1 7.48%
CC(Oc1ccccc1)C(=O)Nc1cccc(F)c1 (stereo unspecified) 3.1%
Cc1cc(N)cc(C)c1-c1c(Br)cc(N)cc1Br 10.2%
Cc1cc(C)cc(N)c1 6.83%
O=C(CCC(=O)OCc1cccc([N+](=O)[O-])c1)Nc1ccccc1Cl 2.82%
COc1ccc(C(=O)NCCc2nnc3ccc(SCC(=O)NCc4ccc(F)cc4)nn23)cc1 -0.6%
Cc1onc(-c2ccccc2Cl)c1C(=O)NNC(=O)c1nn(C)cc1Cl 1.82%
O=C(c1cc(COc2ccc(F)c(F)c2)on1)N1CCN(C/C=C/c2ccccc2)CC1 -6.39%
Nc1nc(N)c2cc(Sc3ccc(Cl)cc3)ccc2n1 11.7%
Nc1nc(N)c2cc(Sc3cccc(C(F)(F)F)c3)ccc2n1 5.58%
Cc1nc(Cc2nnc(SCC(=O)N3CCN(c4ccccc4)CC3)o2)cs1 5.08%
Cc1nc(Cc2nnc(SCC(=O)N3CCN(c4ccc(F)cc4)CC3)o2)cs1 0.95%
CC(C)(C)C(=O)Nc1nc(=S)ss1 11.6%
CC(=O)Nc1nc(=S)ss1 12.7%
